The values that follow come from PubChem BioAssay (NCATS).

SMILES strings stand for the structures. Results filed as inconclusive are left out. Active and inactive are the calls of the source. Calls come from the whole dose curve; as a rule, active = well fitted curve in the direction sought with a large enough effect; inconclusive = small, poorly fitted or top-dose-only effect, or another doubt; inactive = no such curve, though single readings can be large; an effect the other way counts as inactive or inconclusive.

Test [1] concerns the target Glutathione peroxidase 1 (Homo sapiens) (UniProt P07203). Kind of test: Primary qHTS Assay for Inhibitors of Recombinant Selenoprotein Glutathione Peroxidase 1 (GPX1) (AID 1845191). Note: nearly all actives have a fitted effect of over 65% in size. Note: potency is the fitted concentration of half-maximal effect. The gist of the method:
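10 nM GPX1 + cpd, 30 min RT; start w/ 1 mM GSH, 0.5 mM cumene hydroperoxide, 0.5 mM NADPH, 100 nM GR, 0.01% BSA; buffer 50 mM Tris-HCl pH 7.5, 2 mM EDTA, 150 mM NaCl; Fl 340/450, 0 & 15 min.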

Test [2] deals with Luciferin 4-monooxygenase (Photinus pyralis) (UniProt P08659). Nature of the test: Primary firefly luciferase (FLuc) qHTS assay for identification of artifact compounds. (AID 1845220). Note: nearly all actives have a fitted effect of over 60% in size. Conditions: outcome: dose series up to 54.1 µM unless noted. The procedure, abridged: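 FLuc 10 nM; luciferin 10 uM; ATP 10 uM; Tris-acetate pH 7.6, Mg-acetate 10 mM; 15 min RT preincubation; 5 min reaction; luminescence.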
Background: qHTS replaces the single test concentration by a dilution series.

Test [3] is described as follows: Primary fluorescence-based thiol-reactive (MSTI) qHTS assay for identification of artifact compounds. (AID 1845221). Note: nearly all actives have a fitted effect of over 65% in size. Note: potency is the fitted concentration of half-maximal effect. The gist of the method: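 Thiol-reactive compounds detected by quenching of 4 uM MSTI fluorescence (525/598 nm) after 1 h room-temperature dark incubation in PBS pH 7.4, 2% DMSO. qHTS titration; percent inhibition Hill-fitted against Acetyl-MSTI/MSTI controls.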

A short description of test [4]: Primary redox qHTS assay for identification of artifact compounds. (AID 1845223). The gist of the method:
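Amplex Red (25 uM) and HRP (250 mU/mL) in HBSS, with compounds for 15 min, then 250 uM DTT for 30 min, room temperature, dark. Fluorescence 525/598 nm read; normalized to DMSO and 10 uM DA3003; Hill fit.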

Test [5] is described as follows: Quantitative High-Throughput drug screen in 47 multiple myeloma cell lines against the NCATS MIPE library collection: FR4_PLB cell viability assay (AID 1918924; note: nearly all actives have a fitted effect of over 35% in size; note: potency is the fitted concentration of half-maximal effect). The procedure, abridged: (§1)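 Primary qHTS used for cherry-picking: cells at 500/well, library compounds for 48 h (37C, 5% CO2), luminescent ATP assay.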
The nature of test [6]: Quantitative High-Throughput drug screen in 47 multiple myeloma cell lines against the NCATS MIPE library collection: Delta47_JCRB cell viability assay (AID 1918925; note: nearly all actives have a fitted effect of over 45% in size; note: potency is the fitted concentration of half-maximal effect). The gist of the method:
(§2)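 qHTS of the MIPE 4.0 collection: 500 myeloma cells/well, 48 h drug exposure at 37C in 5% CO2, then CellTiter-Glo for 5 min at room temperature before luminescence reading.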

Test [7] can be described thus: Quantitative High-Throughput drug screen in 47 multiple myeloma cell lines against the NCATS MIPE library collection: AMO1_DSMZ cell viability assay (AID 1918927; note: nearly all actives have a fitted effect of over 30% in size; note: potency is the fitted concentration of half-maximal effect). The gist of the method: as §2
Test [8] is described as follows: Quantitative High-Throughput drug screen in 47 multiple myeloma cell lines against the NCATS MIPE library collection: ARP1_JJKsccF8 cell viability assay (AID 1918928; note: nearly all actives have a fitted effect of over 40% in size; note: potency is the fitted concentration of half-maximal effect). The procedure, abridged:
(§3)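 Myeloma cells, 500 per well, were exposed to MIPE 4.0 drugs by pin transfer for 48 h at 37 °C, 5% CO2. Viability was read as ATP luminescence with CellTiter-Glo, normalised to DMSO-only (100%) and medium-only (0%) wells.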

A short description of test [9]: Quantitative High-Throughput drug screen in 47 multiple myeloma cell lines against the NCATS MIPE library collection: ARD_JJKsccE7 cell viability assay (AID 1918929; note: potency is the fitted concentration of half-maximal effect). The procedure, abridged: as §2
The nature of test [10]: Quantitative High-Throughput drug screen in 47 multiple myeloma cell lines against the NCATS MIPE library collection: Karpas620_DSMZ cell viability assay (AID 1918959). Note: nearly all actives have a fitted effect of over 30% in size. Note: potency is the fitted concentration of half-maximal effect. The gist of the method: as §1
Test [11] in a line: Quantitative High-Throughput drug screen in 47 multiple myeloma cell lines against the NCATS MIPE library collection: KMM1_JCRB cell viability assay (AID 1918960). Note: nearly all actives have a fitted effect of over 30% in size. Note: potency is the fitted concentration of half-maximal effect. The gist of the method: as §3
A short description of test [12]: Quantitative High-Throughput drug screen in 47 multiple myeloma cell lines against the NCATS MIPE library collection: Karpas417_ECACC cell viability assay (AID 1918961). Note: potency is the fitted concentration of half-maximal effect. The following applies: Karpas417 myeloma viability, CellTiter-Glo ATP luminescence, 48 h; viability (% of DMSO): at 45.8 µM (top of the series). The procedure, abridged: (§4)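 We plated 500 myeloma cells per well, pinned in MIPE 4.0 compounds, and incubated for 48 hours at 37C. ATP was then quantified with CellTiter-Glo, with DMSO and media-only wells defining 100% and 0%.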

Test [13] is described as follows: Quantitative High-Throughput drug screen in 47 multiple myeloma cell lines against the NCATS MIPE library collection: KHM11_PLB cell viability assay (AID 1918962). Note: nearly all actives have a fitted effect of over 35% in size. Note: potency is the fitted concentration of half-maximal effect. The procedure, abridged: as §1
The nature of test [14]: Quantitative High-Throughput drug screen in 47 multiple myeloma cell lines against the NCATS MIPE library collection: JIM3_ECACC cell viability assay (AID 1918963; note: nearly all actives have a fitted effect of over 35% in size; note: potency is the fitted concentration of half-maximal effect). The procedure, abridged:
as §1

Test [15] is described as follows: Quantitative High-Throughput drug screen in 47 multiple myeloma cell lines against the NCATS MIPE library collection: INA6_PLB cell viability assay (AID 1918965; note: potency is the fitted concentration of half-maximal effect; nearly all actives have a fitted effect of over 55% in size). The gist of the method:
as §4

Test [16] can be described thus: Quantitative High-Throughput drug screen in 47 multiple myeloma cell lines against the NCATS MIPE library collection: EJM_DSMZ cell viability assay (AID 1918926; note: nearly all actives have a fitted effect of over 30% in size; note: potency is the fitted concentration of half-maximal effect). The gist of the method: as §2
Test [17] can be described thus: Quantitative High-Throughput drug screen in 47 multiple myeloma cell lines against the NCATS MIPE library collection: JIM1_ECACC cell viability assay (AID 1918964; note: potency is the fitted concentration of half-maximal effect). The procedure, abridged:
as §2

Glutathione peroxidase 1 (Homo sapiens), sequence (P07203 whole entry, looked up): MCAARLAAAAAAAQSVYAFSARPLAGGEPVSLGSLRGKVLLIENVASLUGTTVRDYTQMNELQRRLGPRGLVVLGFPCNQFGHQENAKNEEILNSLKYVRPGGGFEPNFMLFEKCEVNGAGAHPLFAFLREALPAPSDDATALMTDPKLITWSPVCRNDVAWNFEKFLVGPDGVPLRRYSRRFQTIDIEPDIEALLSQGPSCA

Take `CN1CCN(c2ccc([N+](=O)[O-])c3no[n+]([O-])c23)CC1`: the Potency is 18300 nM (active) in test [1]; 11900 nM (active) in test [3]; 20900 nM (active) in [5]; 8330 nM (active) in [6]; 16600 nM (active) in [7]; 9350 nM (active) in test [8]. Further, the Potency in test [9] was 23500 nM (active); in [10] it was 20900 nM (active); in test [11], 20900 nM (active); in test [12] it was 5260 nM (active); in [13], 14800 nM (active); in test [14], 23500 nM (active). Also, the Potency in [15] is 13200 nM (active). In addition, the call in test [2] and in test [4] was inactive.

As to `CN(C)NC(=O)CCC(=O)O`, the Potency result in test [1], in test [5], in [16], in [7], in test [10] and in [11] was “inactive” in each case. Moreover, the Potency entry in test [14] and in test [17] was “inactive” in each case.

Consider `CCNC(=O)C[C@@H]1N=C(c2ccc(Cl)cc2)c2cc(OC)ccc2-n2c(C)nnc21`, for which the Potency result in test [1] and in test [3] was “inactive” in each case. Also, the compound was classed as inactive in test [2] and in test [4]. Further, the Potency in test [6] was 418 nM (active); in test [16], 1050 nM (active); in [7], 372 nM (active); in [8] it was 372 nM (active); in [10], 1050 nM (active); in [11], 235 nM (active). The Potency is 13.2 nM (active) in test [12], 6620 nM (active) in test [14], 1660 nM (active) in test [17] and 132 nM (active) in test [15].

With `CC[C@@H]1[C@@H](C)O[C@@](O)([C@@H](C)[C@H](O)[C@H](C)[C@H]2OC(=O)C=CC=C[C@@H](C)[C@@H]([C@@H](C)[C@@H](O)[C@H](C)[C@@]3(O)C[C@H](O[C@H]4C[C@H](O)[C@H](O)[C@H](C)O4)[C@H](CC)[C@@H](C)O3)OC(=O)C=CC=C[C@@H]2C)C[C@H]1O[C@H]1C[C@H](O)[C@H](O)[C@H](C)O1`, the Potency was 526 nM (active) in test [5]; 743 nM (active) in test [6]; 833 nM (active) in [16]; 332 nM (active) in test [7]; 372 nM (active) in [8]; 372 nM (active) in test [10]. Further, the Potency in test [11] is 469 nM (active); in test [13], 1050 nM (active); in test [14], 935 nM (active); in [17], 264 nM (active); in test [15], 1050 nM (active).

As to `C[C@@H]1CC[C@@]2(OC1)O[C@H]1C[C@H]3[C@@H]4CC=C5C[C@@H](O[C@@H]6O[C@H](CO)[C@@H](O[C@@H]7O[C@@H](C)[C@H](O)[C@@H](O)[C@@H]7O)[C@H](O)[C@@H]6O[C@@H]6O[C@@H](C)[C@H](O)[C@@H](O)[C@@H]6O)CC[C@]5(C)[C@@H]4CC[C@]3(C)[C@@H]1[C@H]2C`, the Potency in test [5] was 2350 nM (active); in test [6], 5900 nM (active); in test [16] it was 2640 nM (active); in test [7], 2640 nM (active); in test [8] it was 3320 nM (active); in test [10] it was 2960 nM (active). In addition, the Potency was 2640 nM (active) in test [11]; 1050 nM (active) in test [12]; 2960 nM (active) in test [13]; 3720 nM (active) in [14]; 2350 nM (active) in test [17]; 5260 nM (active) in [15].

Take `C1=C2CCCN[C@H]2[C@@H]2C[C@H]1[C@@H]1CCCCN1C2`: the Potency entry in [5], in [6], in test [16], in [7], in test [8] and in [10] was “inactive” in each case. Besides, the Potency entry in test [11], in test [12], in test [13] and in test [14] was “inactive” throughout.

Turning to `O=c1[nH]c2ccccc2n1C1CCN(Cc2ccc(-c3[nH]c4cc5ncnc5cc4nc3-c3ccccc3)cc2)CC1`, the Potency result in test [1] and in test [13] was “inactive” throughout. In addition, the Potency in test [5] is 23500 nM (active); in [6], 1870 nM (active); in test [16] it was 20900 nM (active); in test [8] it was 14800 nM (active); in [12] it was 1480 nM (active); in test [14], 5900 nM (active). The results for the Potency in test [17] and in test [15] were 4690 nM (active) and 1480 nM (active), respectively.

Regarding `CCC(=O)OC1CCC2C3CCC4=CC(=O)CC[C@@]4(C)C3CC[C@]12C` (some centres undefined), the Potency entry in test [5], in test [16], in test [7], in test [9], in test [10] and in test [11] was “inactive” in each case. The Potency result in test [13] and in [14] was “inactive” each time. Also, the Potency in test [6] was 18700 nM (active); in [15], 20900 nM (active).

As to `C[C@@H]1CC[C@H]2[C@@H](C)C(=O)O[C@@H]3O[C@@]4(C)CC[C@H]1[C@]32OO4`, the Potency result in test [16] and in test [11] was “inactive” each time. The Potency in [8] was 332 nM (active); in [10], 5900 nM (active); in [14] it was 1480 nM (active); in [15], 1180 nM (active).

With `CO[C@H]1CCC(O[C@H]2C[C@H]([C@]3(C)CC[C@]4(C[C@H](O)[C@@H](C)[C@@H]([C@@H](C)C=C(C)C(=O)[C@H](C)C[C@H](C)C(=O)O)O4)O3)O[C@]3(O[C@@H]([C@H]4O[C@@](O)(CO)[C@H](C)C[C@H]4C)C[C@H]3C)[C@H]2C)O[C@H]1C` (some centres undefined), the Potency in test [5] was 3720 nM (active); in test [6] it was 1180 nM (active); in test [16], 3320 nM (active); in test [8] it was 1180 nM (active); in [10] it was 264 nM (active); in test [11], 187 nM (active). Besides, the Potency in [14] and in test [15] was 526 nM (active) each time.

For `CC(C)N[C@@H]1CCn2c(=O)[nH]c3cccc(c32)[C@@H]1O`, the Potency in test [6] is 14800 nM (active); in test [16], 14800 nM (active); in test [7], 5900 nM (active); in test [8], 11800 nM (active); in test [10], 5260 nM (active); in test [11], 743 nM (active). Moreover, the Potency in test [12] was 1050 nM (active); in test [13], 13200 nM (active); in test [14], 9350 nM (active).

Regarding `C=C[C@@H]1CN2CCC1C[C@H]2[C@H](O)c1ccnc2ccccc12` (some centres undefined), the Potency in test [5] is 18700 nM (active); in test [14] it was 14800 nM (active); in test [15], 20900 nM (active). The Potency result in test [7], in [9] and in [10] was “inactive” in each case.
